# From the OligoGym collection
# Target: C19orf26
# Experiment: pooled miR-30 sensor sort-seq; sequence = guide strand
# Conditions: shRNA
# Further: reference of the scale not given here.
row,Sequence,sensor-assay potency score (higher = more potent)
1,TCGTGGATGGTGACAATCTTGA,-1.35
2,TCCGTCAGTGTGTACCGGCGAC,-0.95
3,TCATTGAAGGAGACCCGGCGGC,-0.71
4,TGAGTCACACTCGTGGATGGTG,-0.617
5,TTGCAGAGGAGCAGGACGCCAG,-1.16
6,TTCCACTTCTTGACCTTGAAAT,-1.35
7,TTGTCCTGCGTCTTGCGGCTCT,-0.61
8,TTCTTGACCTTGAAATAGGGGC,-0.421
9,TCGCCTGAGTCACACTCGTGGA,-1.57

# Target: C19orf33
# Experiment: as above
# Conditions: shRNA
row,Sequence,sensor-assay potency score (higher = more potent)
1,TTCACTTTGGGCTTCTTGGCCT,-0.157
2,TTCTCCTTCTTCTTCACTTTGG,-0.173
3,AACTTTGTGGGGACTGAGCTTG,-0.364
4,TCCGAATCGCTGGAGCTGCTGC,-0.94
5,ACATCCGTGTCCGAATCGCTGG,-1.43
6,TCTCGTGCTGCTTGGAGCCAGC,-1.2
7,TTCTTCTTCACTTTGGGCTTCT,0.272
8,TGAGCTTGGGATCTCCCCCGTG,-0.899
9,TCTCCTTCTTCTTCACTTTGGG,-0.407
10,TCCGTGTCCGAATCGCTGGAGC,-1.74
11,AAGAGCTGTGGTGTCCTTGCTT,0.114
12,ATCCGTGTCCGAATCGCTGGAG,-0.418

# Target: C19orf43
# Experiment: as above
# Conditions: shRNA
row,Sequence,sensor-assay potency score (higher = more potent)
1,TTGAGGGCTAGTTTGTTCCCGC,-0.869
2,TAAATAGTTATGTACATCGCAG,-0.74
3,TTTATCATCGTCACCGCACTGG,0.198
4,TTATCATCGTCACCGCACTGGT,-1.04
5,TGTTCTATGAAGTCTCACGAGG,-1.02
6,TACTTGTTAATACCTCATCCTC,-0.735
7,ATCATCGTCACCGCACTGGTGA,-0.305
8,TTGGCTACTATTCCCGTCTTGA,0.118
9,AACAGCTCCAGGAAGCTGCCGT,-0.55
10,TAATACCTCATCCTCCGTCTTC,-0.695
11,TTGAACAGCTCCAGGAAGCTGC,-0.652
12,TTGGCGAACAAGTTCACGCCGC,-0.437

# Target: C19orf48
# Experiment: as above
# Conditions: shRNA
row,Sequence,sensor-assay potency score (higher = more potent)
1,TTGTGCACTGGGTTGGGTCCCA,-0.4
2,ATAGGCCTGGTCACAATAGGGA,-0.793
3,TTATCCACCTTCTCCTGGGTGT,-0.455
4,TCCTTGTGCACTGGGTTGGGTC,-1.63
5,TAGGCCTGGTCACAATAGGGAA,-1.64
6,AAGTCCTTGTGCACTGGGTTGG,-0.738
7,TTGGGTCCCAGCATGAGCCTGG,-0.0945
